What was measured:
Details in all cases: concentration: 1 μM, replicates: in singlicate; n = 1
SNARK = tested on: T1, SNARK
T1 construct: gene NUAK2

SNRK = tested on: SNRK
SRC = tested on: SRC
SRMS = tested on: SRMS
SRPK1 = tested on: SRPK1
SRPK2 = tested on: SRPK2
SRPK3 = tested on: SRPK3
STK16 = tested on: STK16
STK33 = tested on: STK33
STK35 = tested on: STK35
STK36 = tested on: STK36
STK39 = tested on: STK39
SYK = tested on: SYK
SgK110 = tested on: SgK110
TAK1 = tested on: T2, TAK1
T2 construct: gene MAP3K7

TAOK1 = tested on: TAOK1
TAOK2 = tested on: TAOK2
TAOK3 = tested on: TAOK3
TBK1 = tested on: TBK1
TEC = tested on: TEC
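Also: KINOMEscan kinase panel screen.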

## CN(C)CCOc1ccc(-c2cc(-c3ccc(Cl)c(O)c3)c(-c3ccncc3)[nH]2)cc1.Cl.Cl [SB-684387]
SNARK
  %Inh: 9%
SNRK
  %Inh: 9%
SRC
  %Inh: 92.2%
SRMS
  %Inh: 3%
SRPK1
  %Inh: 0%
SRPK2
  %Inh: 30%
SRPK3
  %Inh: 0%
STK16
  %Inh: 14%
STK33
  %Inh: 0%
STK35
  %Inh: 0%
STK36
  %Inh: 63%
STK39
  %Inh: 33%
SYK
  %Inh: 2%
SgK110
  %Inh: 0%
TAK1
  %Inh: 32%
TAOK1
  %Inh: 0%
TAOK2
  %Inh: 1%
TAOK3
  %Inh: 0%
TBK1
  %Inh: 28%
TEC
  %Inh: 0%

## CCNc1nccc(-c2c(-c3ccc(F)cc3)ncn2C2CCN(C)CC2)n1
SNARK
  %Inh: 0%
SNRK
  %Inh: 0%
SRC
  %Inh: 9%
SRMS
  %Inh: 0%
SRPK1
  %Inh: 16%
SRPK2
  %Inh: 0%
SRPK3
  %Inh: 0%
STK16
  %Inh: 31%
STK33
  %Inh: 2%
STK35
  %Inh: 0%
STK36
  %Inh: 25%
STK39
  %Inh: 0%
SYK
  %Inh: 0%
SgK110
  %Inh: 0%
TAK1
  %Inh: 0%
TAOK1
  %Inh: 0%
TAOK2
  %Inh: 0%
TAOK3
  %Inh: 0%
TBK1
  %Inh: 1%
TEC
  %Inh: 14%

## COc1cccc(-c2nc(-c3ccccc3)[nH]c2-c2ccncc2)c1 [SB-610250]
SNARK
  %Inh: 0%
SNRK
  %Inh: 0%
SRC
  %Inh: 21%
SRMS
  %Inh: 0%
SRPK1
  %Inh: 25%
SRPK2
  %Inh: 0%
SRPK3
  %Inh: 0%
STK16
  %Inh: 9%
STK33
  %Inh: 5%
STK35
  %Inh: 0%
STK36
  %Inh: 30%
STK39
  %Inh: 19%
SYK
  %Inh: 23%
SgK110
  %Inh: 20%
TAK1
  %Inh: 0%
TAOK1
  %Inh: 0%
TAOK2
  %Inh: 0%
TAOK3
  %Inh: 0%
TBK1
  %Inh: 0%
TEC
  %Inh: 4%

## Cc1cccc(Nc2nc(NCCN)ncc2C(N)=O)c1 [GSK1292139]
SNARK
  %Inh: 73%
SNRK
  %Inh: 0%
SRC
  %Inh: 40%
SRMS
  %Inh: 0%
SRPK1
  %Inh: 56%
SRPK2
  %Inh: 18%
SRPK3
  %Inh: 0%
STK16
  %Inh: 30%
STK33
  %Inh: 73%
STK35
  %Inh: 34%
STK36
  %Inh: 0%
STK39
  %Inh: 14%
SYK
  %Inh: 97%
SgK110
  %Inh: 91.1%
TAK1
  %Inh: 83%
TAOK1
  %Inh: 15%
TAOK2
  %Inh: 66%
TAOK3
  %Inh: 9%
TBK1
  %Inh: 28%
TEC
  %Inh: 40%

## Cc1ccc(-c2ccc3occ(-c4ccc(S(C)=O)cc4)c3c2)nn1 (stereo not shown)
SNARK
  %Inh: 0%
SNRK
  %Inh: 0%
SRC
  %Inh: 6%
SRMS
  %Inh: 0%
SRPK1
  %Inh: 0%
SRPK2
  %Inh: 6%
SRPK3
  %Inh: 0%
STK16
  %Inh: 12%
STK33
  %Inh: 0%
STK35
  %Inh: 0%
STK36
  %Inh: 0%
STK39
  %Inh: 0%
SYK
  %Inh: 5%
SgK110
  %Inh: 0%
TAK1
  %Inh: 0%
TAOK1
  %Inh: 0%
TAOK2
  %Inh: 0%
TAOK3
  %Inh: 0%
TBK1
  %Inh: 47%
TEC
  %Inh: 0%

Reference: publication PMC5540273 (PLoS ONE, 2017)
